According to ChEMBL document CHEMBL1961873, “Compounds: GSK PKIS; Assays: Nanosyn kinase panel” (2012):

Tests used:
[1] = target: T1, Mitogen-activated protein kinase 12 (Homo sapiens) (UniProt P53778); details: at 1 µM;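 also: values are averaged p38gamma kinase inhibition readings, compounds tested at 1 µM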
T1 sequence (whole entry): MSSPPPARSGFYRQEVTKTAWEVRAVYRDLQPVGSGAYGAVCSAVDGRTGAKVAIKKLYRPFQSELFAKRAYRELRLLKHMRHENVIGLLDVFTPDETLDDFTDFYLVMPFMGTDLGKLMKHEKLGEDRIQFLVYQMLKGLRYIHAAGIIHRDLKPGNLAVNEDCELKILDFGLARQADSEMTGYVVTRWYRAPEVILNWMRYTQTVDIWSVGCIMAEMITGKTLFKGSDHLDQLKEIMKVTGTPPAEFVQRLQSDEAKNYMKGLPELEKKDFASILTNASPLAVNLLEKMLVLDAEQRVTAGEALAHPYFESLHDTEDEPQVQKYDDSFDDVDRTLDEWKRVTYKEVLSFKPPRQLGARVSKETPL

[2] = target: SRSF protein kinase 1 (Homo sapiens) (UniProt Q96SB4); details: at 0.1 µM
Sequence of SRSF protein kinase 1 (Homo sapiens) (Q96SB4 whole entry, canonical isoform): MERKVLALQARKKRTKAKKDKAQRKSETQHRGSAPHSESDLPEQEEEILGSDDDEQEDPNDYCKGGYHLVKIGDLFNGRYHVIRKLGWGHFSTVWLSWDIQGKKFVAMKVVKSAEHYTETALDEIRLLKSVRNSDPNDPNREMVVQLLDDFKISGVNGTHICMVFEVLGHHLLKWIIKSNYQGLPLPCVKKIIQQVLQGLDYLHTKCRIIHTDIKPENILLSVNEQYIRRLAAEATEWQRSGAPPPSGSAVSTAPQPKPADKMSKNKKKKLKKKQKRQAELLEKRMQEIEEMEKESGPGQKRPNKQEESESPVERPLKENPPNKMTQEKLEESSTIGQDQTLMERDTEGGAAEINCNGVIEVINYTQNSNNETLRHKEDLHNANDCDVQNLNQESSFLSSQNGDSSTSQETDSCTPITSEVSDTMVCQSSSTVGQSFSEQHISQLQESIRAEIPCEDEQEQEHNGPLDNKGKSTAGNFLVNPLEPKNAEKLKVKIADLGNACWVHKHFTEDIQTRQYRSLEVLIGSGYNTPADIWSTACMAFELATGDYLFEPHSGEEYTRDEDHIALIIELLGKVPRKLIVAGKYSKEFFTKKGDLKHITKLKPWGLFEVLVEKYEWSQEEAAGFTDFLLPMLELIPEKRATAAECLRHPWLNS

[3] = target: SRSF protein kinase 1 (Homo sapiens) (UniProt Q96SB4); details: at 1 µM
[4] = target: Phosphatidylinositol 4,5-bisphosphate 3-kinase catalytic subunit alpha isoform (Homo sapiens) (UniProt P42336); details: at 0.1 µM
Sequence of Phosphatidylinositol 4,5-bisphosphate 3-kinase catalytic subunit alpha isoform (Homo sapiens) (P42336 whole entry, canonical isoform): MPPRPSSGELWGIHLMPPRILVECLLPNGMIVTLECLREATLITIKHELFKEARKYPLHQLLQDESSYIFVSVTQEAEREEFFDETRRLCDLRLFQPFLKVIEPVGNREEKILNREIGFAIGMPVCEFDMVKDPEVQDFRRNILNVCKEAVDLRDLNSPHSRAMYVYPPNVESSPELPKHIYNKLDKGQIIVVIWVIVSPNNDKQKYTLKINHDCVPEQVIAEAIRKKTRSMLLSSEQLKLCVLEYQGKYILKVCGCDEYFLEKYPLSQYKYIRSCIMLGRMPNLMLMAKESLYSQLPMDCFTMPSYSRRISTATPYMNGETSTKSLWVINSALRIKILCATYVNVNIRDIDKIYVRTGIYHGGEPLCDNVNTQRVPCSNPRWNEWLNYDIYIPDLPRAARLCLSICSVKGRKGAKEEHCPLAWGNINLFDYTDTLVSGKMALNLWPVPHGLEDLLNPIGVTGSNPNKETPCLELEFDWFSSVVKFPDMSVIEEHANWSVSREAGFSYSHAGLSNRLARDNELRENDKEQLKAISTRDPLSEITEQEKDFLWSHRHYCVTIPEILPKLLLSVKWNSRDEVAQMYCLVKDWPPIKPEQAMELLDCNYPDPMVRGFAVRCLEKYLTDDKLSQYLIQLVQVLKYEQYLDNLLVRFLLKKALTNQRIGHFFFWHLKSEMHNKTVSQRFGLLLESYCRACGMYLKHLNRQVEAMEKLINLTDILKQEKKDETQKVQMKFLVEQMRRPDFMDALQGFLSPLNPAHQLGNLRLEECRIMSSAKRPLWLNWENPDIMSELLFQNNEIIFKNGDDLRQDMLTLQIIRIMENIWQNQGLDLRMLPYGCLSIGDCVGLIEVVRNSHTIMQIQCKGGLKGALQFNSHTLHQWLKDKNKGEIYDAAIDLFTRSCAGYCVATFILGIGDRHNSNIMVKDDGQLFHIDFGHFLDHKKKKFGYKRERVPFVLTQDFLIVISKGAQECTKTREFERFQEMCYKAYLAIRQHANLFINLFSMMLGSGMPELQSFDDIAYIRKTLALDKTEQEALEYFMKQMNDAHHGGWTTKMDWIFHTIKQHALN

[5] = target: Phosphatidylinositol 4,5-bisphosphate 3-kinase catalytic subunit alpha isoform (Homo sapiens) (UniProt P42336); details: at 1 µM
[6] = target: T2, Phosphatidylinositol 4,5-bisphosphate 3-kinase catalytic subunit delta isoform (Homo sapiens) (UniProt O00329); details: at 0.1 µM
T2 sequence (whole entry): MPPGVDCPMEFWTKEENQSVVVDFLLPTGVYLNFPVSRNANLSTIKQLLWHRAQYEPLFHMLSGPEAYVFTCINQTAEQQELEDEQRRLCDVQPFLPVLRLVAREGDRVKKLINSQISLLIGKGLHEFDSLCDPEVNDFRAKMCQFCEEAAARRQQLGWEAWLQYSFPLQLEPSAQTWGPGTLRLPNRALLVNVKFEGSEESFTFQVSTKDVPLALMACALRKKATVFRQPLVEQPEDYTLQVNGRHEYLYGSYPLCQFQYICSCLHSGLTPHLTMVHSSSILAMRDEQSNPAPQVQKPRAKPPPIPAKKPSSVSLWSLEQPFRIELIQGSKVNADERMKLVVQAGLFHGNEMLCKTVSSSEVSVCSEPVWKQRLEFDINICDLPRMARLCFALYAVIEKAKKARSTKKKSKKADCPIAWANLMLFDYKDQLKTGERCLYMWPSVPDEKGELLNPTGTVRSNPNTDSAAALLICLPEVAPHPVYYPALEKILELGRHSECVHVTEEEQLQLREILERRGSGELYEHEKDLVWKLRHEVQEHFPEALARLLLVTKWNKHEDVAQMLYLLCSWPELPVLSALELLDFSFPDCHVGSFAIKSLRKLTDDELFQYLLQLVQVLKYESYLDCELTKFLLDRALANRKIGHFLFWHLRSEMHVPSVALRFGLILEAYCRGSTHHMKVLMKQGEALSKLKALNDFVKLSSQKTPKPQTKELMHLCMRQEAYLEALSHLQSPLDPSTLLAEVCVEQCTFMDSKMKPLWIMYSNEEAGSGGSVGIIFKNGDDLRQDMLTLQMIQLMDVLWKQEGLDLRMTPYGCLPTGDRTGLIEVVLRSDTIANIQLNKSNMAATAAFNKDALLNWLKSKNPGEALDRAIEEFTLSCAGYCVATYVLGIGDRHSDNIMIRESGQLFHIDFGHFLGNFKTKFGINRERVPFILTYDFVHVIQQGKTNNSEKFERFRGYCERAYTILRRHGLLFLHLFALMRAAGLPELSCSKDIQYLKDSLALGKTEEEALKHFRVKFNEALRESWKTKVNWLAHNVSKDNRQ

[7] = target: T2, Phosphatidylinositol 4,5-bisphosphate 3-kinase catalytic subunit delta isoform (Homo sapiens); details: at 1 µM
[8] = target: Phosphatidylinositol 4-kinase beta (Homo sapiens) (UniProt Q9UBF8); details: at 0.1 µM
Sequence of Phosphatidylinositol 4-kinase beta (Homo sapiens) (Q9UBF8 2-816 limits assumed): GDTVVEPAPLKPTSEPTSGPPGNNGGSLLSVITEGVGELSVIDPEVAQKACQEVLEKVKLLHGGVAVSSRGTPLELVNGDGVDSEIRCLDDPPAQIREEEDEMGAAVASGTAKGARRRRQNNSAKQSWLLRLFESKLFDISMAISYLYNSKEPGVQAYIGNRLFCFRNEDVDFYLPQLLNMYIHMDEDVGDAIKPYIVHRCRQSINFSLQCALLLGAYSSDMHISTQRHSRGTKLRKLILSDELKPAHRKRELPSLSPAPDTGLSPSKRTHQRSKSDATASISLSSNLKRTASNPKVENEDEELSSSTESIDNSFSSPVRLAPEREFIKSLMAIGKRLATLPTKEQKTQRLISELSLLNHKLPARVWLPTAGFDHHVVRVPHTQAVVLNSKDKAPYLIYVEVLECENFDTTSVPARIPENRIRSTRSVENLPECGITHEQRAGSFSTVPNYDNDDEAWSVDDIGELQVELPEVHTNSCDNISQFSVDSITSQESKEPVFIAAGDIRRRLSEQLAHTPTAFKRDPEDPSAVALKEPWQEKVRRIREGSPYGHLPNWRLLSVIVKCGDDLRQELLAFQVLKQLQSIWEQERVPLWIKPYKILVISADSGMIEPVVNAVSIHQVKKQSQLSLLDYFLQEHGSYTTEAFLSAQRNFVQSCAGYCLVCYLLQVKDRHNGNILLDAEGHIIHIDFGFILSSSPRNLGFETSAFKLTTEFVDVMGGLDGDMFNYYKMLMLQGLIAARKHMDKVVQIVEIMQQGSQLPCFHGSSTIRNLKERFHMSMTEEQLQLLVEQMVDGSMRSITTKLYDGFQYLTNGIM

[9] = target: Phosphatidylinositol 4-kinase beta (Homo sapiens) (UniProt Q9UBF8); details: at 1 µM
[10] = target: Sphingosine kinase 1 (Homo sapiens) (UniProt Q9NYA1); details: at 0.1 µM
Sequence of Sphingosine kinase 1 (Homo sapiens) (Q9NYA1 whole entry): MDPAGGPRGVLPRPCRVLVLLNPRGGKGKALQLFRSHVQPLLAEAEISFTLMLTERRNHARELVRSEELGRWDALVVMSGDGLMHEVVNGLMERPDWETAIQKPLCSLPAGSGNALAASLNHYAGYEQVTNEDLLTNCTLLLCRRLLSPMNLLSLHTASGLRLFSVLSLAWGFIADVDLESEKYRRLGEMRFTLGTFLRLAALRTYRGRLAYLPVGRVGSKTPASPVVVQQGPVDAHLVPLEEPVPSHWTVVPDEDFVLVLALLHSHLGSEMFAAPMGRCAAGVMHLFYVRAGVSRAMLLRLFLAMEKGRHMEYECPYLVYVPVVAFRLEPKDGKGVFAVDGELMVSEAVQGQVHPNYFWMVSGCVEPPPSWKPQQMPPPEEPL

[11] = target: Sphingosine kinase 1 (Homo sapiens) (UniProt Q9NYA1); details: at 1 µM
[12] = target: T3, Sphingosine kinase 2 (Homo sapiens) (UniProt Q9NRA0); details: at 0.1 µM
T3 sequence (whole entry): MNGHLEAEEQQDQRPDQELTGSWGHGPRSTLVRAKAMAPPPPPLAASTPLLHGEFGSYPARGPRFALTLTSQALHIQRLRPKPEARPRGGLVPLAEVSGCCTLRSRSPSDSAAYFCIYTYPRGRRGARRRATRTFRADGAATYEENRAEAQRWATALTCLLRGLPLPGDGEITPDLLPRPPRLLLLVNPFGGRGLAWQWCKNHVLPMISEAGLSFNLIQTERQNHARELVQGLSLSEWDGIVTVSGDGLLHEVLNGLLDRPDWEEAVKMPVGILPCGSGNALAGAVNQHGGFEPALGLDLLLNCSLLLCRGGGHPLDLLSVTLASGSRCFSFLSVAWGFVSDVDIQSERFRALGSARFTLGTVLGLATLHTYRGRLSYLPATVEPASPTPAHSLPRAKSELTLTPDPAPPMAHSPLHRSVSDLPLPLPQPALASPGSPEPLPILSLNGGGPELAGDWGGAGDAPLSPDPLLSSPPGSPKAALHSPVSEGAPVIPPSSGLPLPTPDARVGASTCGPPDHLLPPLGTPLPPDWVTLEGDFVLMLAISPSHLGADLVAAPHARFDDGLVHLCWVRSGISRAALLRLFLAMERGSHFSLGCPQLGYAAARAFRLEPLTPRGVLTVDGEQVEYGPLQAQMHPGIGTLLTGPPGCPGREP

[13] = target: T3, Sphingosine kinase 2 (Homo sapiens); details: at 1 µM
[14] = target: Casein kinase II subunit alpha (Homo sapiens) (UniProt P68400); details: at 0.1 µM
Sequence of Casein kinase II subunit alpha (Homo sapiens) (P68400 whole entry, looked up): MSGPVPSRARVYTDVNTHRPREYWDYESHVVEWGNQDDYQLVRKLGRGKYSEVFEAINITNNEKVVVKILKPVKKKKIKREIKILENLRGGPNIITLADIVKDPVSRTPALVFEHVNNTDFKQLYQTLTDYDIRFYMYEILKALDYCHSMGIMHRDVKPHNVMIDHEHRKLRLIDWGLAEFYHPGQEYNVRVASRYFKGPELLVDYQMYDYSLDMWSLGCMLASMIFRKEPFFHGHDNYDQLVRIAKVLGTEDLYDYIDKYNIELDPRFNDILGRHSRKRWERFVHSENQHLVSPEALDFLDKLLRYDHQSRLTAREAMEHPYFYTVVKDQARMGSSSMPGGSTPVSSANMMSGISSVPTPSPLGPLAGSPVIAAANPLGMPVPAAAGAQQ

[15] = target: Casein kinase II subunit alpha (Homo sapiens) (UniProt P68400); details: at 1 µM
[16] = target: T4, Inhibitor of nuclear factor kappa-B kinase subunit alpha (Homo sapiens) (UniProt O15111); details: at 0.1 µM
T4 sequence (whole entry): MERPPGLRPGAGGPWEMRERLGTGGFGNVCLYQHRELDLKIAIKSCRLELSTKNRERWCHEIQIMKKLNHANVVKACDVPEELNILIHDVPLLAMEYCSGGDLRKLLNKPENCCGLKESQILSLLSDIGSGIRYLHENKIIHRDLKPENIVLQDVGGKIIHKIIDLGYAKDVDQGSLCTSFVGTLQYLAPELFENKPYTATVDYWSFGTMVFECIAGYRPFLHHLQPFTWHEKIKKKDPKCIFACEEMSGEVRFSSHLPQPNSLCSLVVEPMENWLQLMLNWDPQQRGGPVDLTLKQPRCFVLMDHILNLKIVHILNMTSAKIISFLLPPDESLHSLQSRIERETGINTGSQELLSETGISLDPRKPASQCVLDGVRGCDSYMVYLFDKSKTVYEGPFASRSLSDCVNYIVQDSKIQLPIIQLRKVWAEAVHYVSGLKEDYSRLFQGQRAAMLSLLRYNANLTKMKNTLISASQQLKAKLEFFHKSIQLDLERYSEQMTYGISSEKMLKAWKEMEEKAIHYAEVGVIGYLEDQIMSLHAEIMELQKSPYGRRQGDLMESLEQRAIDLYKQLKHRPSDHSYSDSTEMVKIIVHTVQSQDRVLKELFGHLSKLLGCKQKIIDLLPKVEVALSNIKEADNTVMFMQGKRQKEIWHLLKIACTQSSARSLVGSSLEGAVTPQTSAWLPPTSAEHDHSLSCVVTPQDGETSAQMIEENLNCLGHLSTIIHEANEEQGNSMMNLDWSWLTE

[17] = target: T4, Inhibitor of nuclear factor kappa-B kinase subunit alpha (Homo sapiens); details: at 1 µM
[18] = target: T5, Inhibitor of nuclear factor kappa-B kinase subunit beta (Homo sapiens) (UniProt O14920); details: at 0.1 µM
T5 sequence (whole entry): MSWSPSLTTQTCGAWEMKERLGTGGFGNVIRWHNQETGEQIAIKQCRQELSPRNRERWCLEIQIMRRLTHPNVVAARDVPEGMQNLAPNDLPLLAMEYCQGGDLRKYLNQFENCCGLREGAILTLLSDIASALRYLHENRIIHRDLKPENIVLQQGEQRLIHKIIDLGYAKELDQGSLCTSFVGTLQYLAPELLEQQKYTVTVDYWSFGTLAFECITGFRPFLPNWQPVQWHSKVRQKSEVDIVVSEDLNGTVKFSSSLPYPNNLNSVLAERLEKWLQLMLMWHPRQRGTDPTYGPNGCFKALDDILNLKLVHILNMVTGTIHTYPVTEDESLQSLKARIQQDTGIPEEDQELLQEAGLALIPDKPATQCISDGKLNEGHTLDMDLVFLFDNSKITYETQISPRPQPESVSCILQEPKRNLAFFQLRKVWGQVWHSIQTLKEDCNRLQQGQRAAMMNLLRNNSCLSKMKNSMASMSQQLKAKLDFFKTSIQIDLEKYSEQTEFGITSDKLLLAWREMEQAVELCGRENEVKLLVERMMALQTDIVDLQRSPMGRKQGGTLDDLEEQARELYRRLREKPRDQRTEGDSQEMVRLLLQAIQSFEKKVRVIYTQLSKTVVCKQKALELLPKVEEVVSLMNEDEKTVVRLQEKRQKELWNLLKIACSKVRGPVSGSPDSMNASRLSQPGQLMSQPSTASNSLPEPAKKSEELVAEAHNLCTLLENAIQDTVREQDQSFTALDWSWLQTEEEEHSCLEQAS

[19] = target: T5, Inhibitor of nuclear factor kappa-B kinase subunit beta (Homo sapiens); details: at 1 µM
[20] = target: T6, Inhibitor of nuclear factor kappa-B kinase subunit epsilon (Homo sapiens) (UniProt Q14164); details: at 0.1 µM;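 also: mean inhibition of IKKε reported, from the GSK PKIS dataset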
T6 sequence (whole entry): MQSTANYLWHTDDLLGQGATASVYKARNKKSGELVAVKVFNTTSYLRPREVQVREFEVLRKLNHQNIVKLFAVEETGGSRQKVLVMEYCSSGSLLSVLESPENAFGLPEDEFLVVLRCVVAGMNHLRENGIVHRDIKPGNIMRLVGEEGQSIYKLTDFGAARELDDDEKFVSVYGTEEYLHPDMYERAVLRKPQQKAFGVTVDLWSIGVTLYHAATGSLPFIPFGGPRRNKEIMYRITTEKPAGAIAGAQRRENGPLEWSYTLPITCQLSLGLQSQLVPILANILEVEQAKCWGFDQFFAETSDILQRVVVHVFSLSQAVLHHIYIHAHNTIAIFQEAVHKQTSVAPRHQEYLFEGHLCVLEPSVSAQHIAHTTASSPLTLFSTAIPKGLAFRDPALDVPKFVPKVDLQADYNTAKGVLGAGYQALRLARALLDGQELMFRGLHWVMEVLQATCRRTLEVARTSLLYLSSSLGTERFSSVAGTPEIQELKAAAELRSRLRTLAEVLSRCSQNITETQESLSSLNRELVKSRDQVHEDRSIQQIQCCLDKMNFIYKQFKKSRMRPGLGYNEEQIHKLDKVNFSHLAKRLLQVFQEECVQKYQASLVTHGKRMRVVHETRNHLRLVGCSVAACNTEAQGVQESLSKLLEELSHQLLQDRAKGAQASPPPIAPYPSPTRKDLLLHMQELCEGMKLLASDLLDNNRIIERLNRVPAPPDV

| Structure (SMILES) | inhibition [1] [%] | inhibition [2] [%] | inhibition [3] [%] | inhibition [4] [%] | inhibition [5] [%] | inhibition [6] [%] | inhibition [7] [%] | inhibition [8] [%] | inhibition [9] [%] | inhibition [10] [%] | inhibition [11] [%] | inhibition [12] [%] | inhibition [13] [%] | inhibition [14] [%] | inhibition [15] [%] | inhibition [16] [%] | inhibition [17] [%] | inhibition [18] [%] | inhibition [19] [%] | inhibition [20] [%] |
| --- | --- | --- | --- | --- | --- | --- | --- | --- | --- | --- | --- | --- | --- | --- | --- | --- | --- | --- | --- | --- |
| CN(c1ccc(NC(=O)NCCN2CCOCC2)cc1)c1ccnc(Nc2ccc(CS(C)(=O)=O)cc2)n1 | 1.28 | 0.25 | 2.58 | 1.92 | 2.04 | -0.08 | 0.81 | 4.11 | 4.4 | 0.08 | 7.75 | 0.36 | 0.38 | 5.71 | 11.9 | 10.9 | 8 | 3.48 | 3.83 | 3.55 |
| CS(=O)(=O)Nc1ccc(-c2cc(-c3ccccc3)cc(C(N)=O)c2N)cc1 | 1.43 | -1.01 | -1.76 | 3.24 | 3.21 | 3.22 | 3.77 | 0.42 | -0.01 | -1.73 | 2.51 | -0.04 | -0.67 | 0.89 | 2.26 | 1.46 | 4.19 | 6.82 | 27.4 | 0.29 |
| COc1cc(N2CCN(C(C)C)CC2)ccc1Nc1nc(Nc2cccc(F)c2C(=O)O)c2cc[nH]c2n1 | 1.52 | -1.29 | 5.69 | 2.86 | 4.42 | -0.59 | -3.11 | 2.44 | 0.72 | -1.3 | -1.68 | -0.64 | -0.33 | 6.3 | 22.4 | 4.18 | 3.93 | 6.66 | 8.91 | 5.22 |
